Consider 19 molecules from PubChem BioAssay (NCATS).

SMILES strings stand for the structures. Records with an inconclusive call do not appear. The source made the active and inactive calls. Calls come from the whole dose curve; as a rule, active = well fitted curve in the direction sought with a large enough effect; inconclusive = small, poorly fitted or top-dose-only effect, or another doubt; inactive = no such curve, though single readings can be large; an effect the other way counts as inactive or inconclusive.

In assay [1] the target is Nuclear receptor subfamily 1 group I member 3 (Homo sapiens) (UniProt Q14994). The assay is described as follows: Primary qHTS for antagonist of constitutive androstane receptor (CAR) against the NCATS DSHEA and TCM libraries (AID 1794836).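 Note: HepG2 cells stably expressing hCAR with CYP2B6 luciferase reporter stimulated by CITCO; series mostly up to about 40 µM.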 Summed up: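 HepG2-CYP2B6-hCAR cells, attached 5 h, given compounds plus CITCO agonist […], incubated 24 h at 37 C. Luciferase luminescence read, multiplexed with CellTiter-Fluor viability (Ex/Em 405/540 nm).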
In general terms: Quantitative high-throughput screening tests each substance at several concentrations.

Assay [2] concerns the target Metallo-beta-lactamase type 2 (Klebsiella pneumoniae) (UniProt C7C422). The assay is described as follows: qHTS to identify inhibitors of the New Delhi Metallo-beta-lactamase (NDM): assay validation screen against the NCATS LOPAC Collection (AID 1794843).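 Note: nitrocefin turnover by NDM-1 measured as 485 nm absorbance at plateau; series mostly up to about 38 µM.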 In outline: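 Enzyme 2 nM final, 50 mM HEPES pH 7.0, 1 uM ZnSO4, 0.01% Tween20; cpds in DMSO, preincub w/ enzyme; + nitrocefin (50 uM stock); A485 at plateau; no-enzyme column as blank.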

Assay [3] deals with Glutathione peroxidase 1 (Homo sapiens) (UniProt P07203). The assay is described as follows: Primary qHTS Assay for Inhibitors of Recombinant Selenoprotein Glutathione Peroxidase 1 (GPX1) (AID 1845191). Note: nearly all actives have a fitted effect of over 65% in size. In outline: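 GR-coupled assay: compounds preincubated 30 min at room temperature with GPX1, then reaction started with CHP; final 10 nM GPX1, 1 mM GSH, 0.5 mM CHP, 0.5 mM NADPH, 100 nM GR, 0.01% BSA, pH 7.5 Tris buffer. NADPH fluorescence (340/450 nm) read at 0 and 15 min.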

Assay [4] deals with Phospholipid hydroperoxide glutathione peroxidase GPX4 (Homo sapiens) (UniProt P36969). In words: Primary qHTS Assay for Inhibitors of Recombinant Selenoprotein Glutathione Peroxidase 4 (GPX4) (AID 1845192). Note: nearly all actives have a fitted effect of over 65% in size. Summed up: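 GR-coupled assay: recombinant GPX4 preincubated 30 min with compound at room temperature; final 200 nM GPX4, 1 mM GSH, 0.5 mM cumene hydroperoxide, 0.5 mM NADPH, 100 nM GR, 0.01% BSA, pH 7.5 Tris. NADPH fluorescence (340/450 nm) read at 0 and 15 min.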

The nature of assay [5]: Quantitative High-Throughput drug screen in 47 multiple myeloma cell lines against the NCATS MIPE library collection: FR4_PLB cell viability assay (AID 1918924; note: nearly all actives have a fitted effect of over 35% in size). In outline: (§1)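 Inhibition of cell viability is measured here. Each line was plated at 500 cells per well, treated with MIPE 4.0 drugs, kept 48 hours at 37C, then assayed for ATP content by CellTiter-Glo luminescence.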

Assay [6] in a line: Quantitative High-Throughput drug screen in 47 multiple myeloma cell lines against the NCATS MIPE library collection: Delta47_JCRB cell viability assay (AID 1918925; note: nearly all actives have a fitted effect of over 45% in size). Summed up:
(§2)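 Primary qHTS used for cherry-picking: cells at 500/well, library compounds for 48 h (37C, 5% CO2), luminescent ATP assay.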

Assay [7] is described as follows: Quantitative High-Throughput drug screen in 47 multiple myeloma cell lines against the NCATS MIPE library collection: EJM_DSMZ cell viability assay (AID 1918926; note: nearly all actives have a fitted effect of over 30% in size). Summed up: as §2
A short description of assay [8]: Quantitative High-Throughput drug screen in 47 multiple myeloma cell lines against the NCATS MIPE library collection: AMO1_DSMZ cell viability assay (AID 1918927; note: nearly all actives have a fitted effect of over 30% in size). In outline: as §2
Assay [9] in a line: Quantitative High-Throughput drug screen in 47 multiple myeloma cell lines against the NCATS MIPE library collection: ARP1_JJKsccF8 cell viability assay (AID 1918928; note: nearly all actives have a fitted effect of over 40% in size; note: potency is the fitted concentration of half-maximal effect). Summed up:
(§3)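 Here, 48 h treatment with MIPE 4.0 agents at 37 °C preceded an ATP luminescence read. Plating density was 500 cells per well.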

Assay [10] in a line: Quantitative High-Throughput drug screen in 47 multiple myeloma cell lines against the NCATS MIPE library collection: ARD_JJKsccE7 cell viability assay (AID 1918929). In outline:
as §2

A short description of assay [11]: Quantitative High-Throughput drug screen in 47 multiple myeloma cell lines against the NCATS MIPE library collection: Karpas620_DSMZ cell viability assay (AID 1918959). Note: nearly all actives have a fitted effect of over 30% in size. In outline: as §1
A short description of assay [12]: Quantitative High-Throughput drug screen in 47 multiple myeloma cell lines against the NCATS MIPE library collection: KMM1_JCRB cell viability assay (AID 1918960). Note: nearly all actives have a fitted effect of over 30% in size. Summed up: as §3
The target in assay [13] is Luciferin 4-monooxygenase (Photinus pyralis) (UniProt P08659). The assay is described as follows: Primary firefly luciferase (FLuc) qHTS assay for identification of artifact compounds. (AID 1845220). Note: series mostly up to about 54 µM; nearly all actives have a fitted effect of over 60% in size. The following applies: outcome: dose series up to 54.1 µM unless noted. Summed up:
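Enzymatic FLuc inhibition assay: compounds pre-exposed to luciferin/ATP (10 uM each) for 15 min, then purified P. pyralis enzyme at 10 nM added. Read-out: luminescence at 5 min.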

Assay [14] in a line: Primary fluorescence-based thiol-reactive (MSTI) qHTS assay for identification of artifact compounds. (AID 1845221).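 Note: series mostly up to about 54 µM; thiol-reactive compounds lower the probe fluorescence signal; nearly all actives have a fitted effect of over 65% in size.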 Summed up: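 MSTI probe at 4 uM final in 2% DMSO/PBS pH 7.4; compounds, 1 h at room temperature in dark. Fluorescence Ex/Em 525/598 nm, normalised to Acetyl-MSTI and MSTI, fitted to 4-parameter Hill.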
Assay [15] is described as follows: Primary redox qHTS assay for identification of artifact compounds. (AID 1845223). In outline:
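Amplex Red (25 uM) and HRP (250 mU/mL) in HBSS, with compounds for 15 min, then 250 uM DTT for 30 min, room temperature, dark. Fluorescence 525/598 nm read; normalized to DMSO and 10 uM DA3003; Hill fit.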

Nuclear receptor subfamily 1 group I member 3 (Homo sapiens), sequence (Q14994 whole entry, looked up): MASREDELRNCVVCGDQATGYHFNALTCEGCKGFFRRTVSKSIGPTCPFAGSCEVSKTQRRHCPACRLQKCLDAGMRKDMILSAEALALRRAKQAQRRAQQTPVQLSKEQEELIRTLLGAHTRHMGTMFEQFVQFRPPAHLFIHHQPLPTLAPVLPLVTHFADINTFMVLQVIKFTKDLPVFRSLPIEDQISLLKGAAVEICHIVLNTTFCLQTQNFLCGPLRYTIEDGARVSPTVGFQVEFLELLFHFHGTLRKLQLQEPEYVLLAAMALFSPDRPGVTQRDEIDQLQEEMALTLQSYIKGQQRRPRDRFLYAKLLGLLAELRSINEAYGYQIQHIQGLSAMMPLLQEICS
Phospholipid hydroperoxide glutathione peroxidase GPX4 (Homo sapiens), sequence (P36969 whole entry, looked up): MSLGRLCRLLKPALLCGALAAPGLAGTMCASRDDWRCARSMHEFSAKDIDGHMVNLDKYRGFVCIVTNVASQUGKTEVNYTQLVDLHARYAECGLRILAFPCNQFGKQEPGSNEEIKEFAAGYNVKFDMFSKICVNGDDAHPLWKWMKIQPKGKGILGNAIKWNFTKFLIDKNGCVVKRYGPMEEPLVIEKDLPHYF
Metallo-beta-lactamase type 2 (Klebsiella pneumoniae), sequence (C7C422 whole entry, looked up): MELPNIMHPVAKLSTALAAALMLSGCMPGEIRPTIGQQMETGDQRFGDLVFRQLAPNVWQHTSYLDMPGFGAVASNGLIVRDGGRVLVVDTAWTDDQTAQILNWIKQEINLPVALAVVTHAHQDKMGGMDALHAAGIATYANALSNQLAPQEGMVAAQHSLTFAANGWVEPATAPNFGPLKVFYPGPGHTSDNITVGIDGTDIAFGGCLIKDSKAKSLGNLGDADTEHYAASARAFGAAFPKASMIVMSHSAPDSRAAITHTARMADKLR
Glutathione peroxidase 1 (Homo sapiens), sequence (P07203 whole entry, looked up): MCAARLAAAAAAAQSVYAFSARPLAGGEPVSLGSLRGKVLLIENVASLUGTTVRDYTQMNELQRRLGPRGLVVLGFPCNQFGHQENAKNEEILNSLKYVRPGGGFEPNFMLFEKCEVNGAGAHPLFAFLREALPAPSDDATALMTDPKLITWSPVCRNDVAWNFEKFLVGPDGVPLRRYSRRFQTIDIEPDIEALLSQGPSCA

Turning to `Cc1ccc(C(C)C)c(O)c1`, the outcome in [1] was inactive.

For the molecule `CCC1(c2ccc(N)cc2)CCC(=O)NC1=O` (stereo unspecified), the call in [2] was inactive. Besides, the Potency result in assay [3], in assay [4], in assay [5], in [6], in assay [7] and in assay [8] was “inactive” in each case. For the same molecule, the Potency entry in assay [9], in [10], in assay [11] and in assay [12] was “inactive” in each case.

`COc1c2c(cc3c1OCO3)CCN(C)C2`: the Potency result in [3] and in [4] was “inactive” in each case.

Turning to `CNC(C)(C)Cc1ccccc1`, the Potency result in assay [3] and in [4] was “inactive” in each case.

`CC(NC(C)(C)C)C(=O)c1cccc(Cl)c1` (stereo unspecified): the molecule was classed as inactive in [2], in assay [13], in assay [14] and in [15]. In addition, the Potency result in assay [3], in assay [4], in [5], in assay [7], in assay [8] and in assay [11] was “inactive” each time. The Potency in assay [9] is 13.2 µM (active).

Take `Nc1ccccc1`: the Potency entry in [3] and in [4] was “inactive” in each case.

Regarding `CCCCCN(C)CCC(O)(P(=O)(O)O)P(=O)(O)O`, the molecule was called inactive in [2]. Besides, the Potency result in assay [3] and in assay [4] was “inactive” throughout.

For `CC(C)c1cccc(C(C)C)c1O`, in assay [2], the outcome was inactive. Also, the Potency entry in [3], in [4], in assay [5], in [6], in assay [7] and in [8] was “inactive” throughout. Moreover, the Potency entry in assay [9], in assay [10], in assay [11] and in assay [12] was “inactive” throughout.

Take `C=CCc1ccc(O)c(OC)c1`: the result in [1] was inactive.

As to `COP(=S)(OC)Oc1cc(Cl)c(Cl)cc1Cl`, the Potency result in assay [3] and in assay [4] was “inactive” each time.

In the case of `NNC(=O)c1ccncc1`, the result in [1] was inactive.

As to `CC(C)=CCC[C@@](C)(O)[C@H]1CC=C(C)CC1`, the result in [1] was inactive.

Consider `O=C1OC(c2ccc(O)c(S(=O)(=O)O)c2)(c2ccc(O)c(S(=O)(=O)O)c2)c2c(Br)c(Br)c(Br)c(Br)c21`, for which the Potency result in assay [3] was “inactive”.

For `CCOP(=S)(OCC)Oc1ccc2c(C)c(Cl)c(=O)oc2c1`, the Potency entry in assay [3] and in assay [4] was “inactive” throughout.

Take `CCCCCCCCCCCCCCCC(=O)O`: the result in assay [1] was inactive.

Regarding `CC(C)[C@H]1C(=O)N2CCC[C@H]2[C@]2(O)O[C@](NC(=O)[C@@H]3C[C@@H]4c5cccc6[nH]cc(c56)C[C@H]4N(C)C3)(C(C)C)C(=O)N12`, in assay [3], the Potency result was “inactive”.

For the molecule `O=C(CCCN1CCC2(CC1)C(=O)NCN2c1ccccc1)c1ccc(F)cc1`, the result in assay [2] was inactive. For the same molecule, the Potency result in [3] and in assay [4] was “inactive” in each case.

For the molecule `COc1ccc2c(c1OC)C(=O)O[C@H]2[C@@H]1c2cc3c(cc2CCN1C)OCO3`, the molecule was classed as inactive in assay [2]. Moreover, the Potency entry in [3] and in [4] was “inactive” throughout.

Take `Oc1ccc(Cl)cc1`: the Potency result in assay [3] and in assay [4] was “inactive” throughout.
